Changes are numbered by the printed parent chain.

Experiment in all cases: protein-binding microarray (PBM); PBM: ~300 nM protein, 6 mM HEPES pH 7.8, 80 mM KCl, 0.5 mM EDTA, 0.5 mM EGTA, 6% glycerol, 35 ng/ul poly-dIdC, 1% milk, 1 h, room temperature; Ap Aiptasia and Nv Nematostella (sea anemones) / Co Capsaspora / Aq Amphimedon (sponge) / Dm Drosophila / Hu human; RHD is the Rel homology domain; high values mean tight binding
Holding throughout (settings): dsDNA, one strand shown

The target of assay [1] is T1, GST-Co-NF-kB (Capsaspora owczarzaki, UniProt F1ARL5 200-546).
T1 sequence: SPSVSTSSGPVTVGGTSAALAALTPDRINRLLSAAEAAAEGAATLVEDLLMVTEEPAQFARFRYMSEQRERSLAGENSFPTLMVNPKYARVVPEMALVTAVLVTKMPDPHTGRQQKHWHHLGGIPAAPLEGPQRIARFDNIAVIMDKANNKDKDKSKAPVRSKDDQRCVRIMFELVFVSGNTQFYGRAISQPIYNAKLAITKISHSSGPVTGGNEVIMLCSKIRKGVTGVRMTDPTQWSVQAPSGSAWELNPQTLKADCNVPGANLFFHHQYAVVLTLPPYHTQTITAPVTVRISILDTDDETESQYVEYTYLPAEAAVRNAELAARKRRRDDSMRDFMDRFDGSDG

Assay [2] addresses T2, GST-Ap-NF-kB RHD (Exaiptasia pallida (Aiptasia), UniProt A0A913YAJ5 2-422).
T2 sequence: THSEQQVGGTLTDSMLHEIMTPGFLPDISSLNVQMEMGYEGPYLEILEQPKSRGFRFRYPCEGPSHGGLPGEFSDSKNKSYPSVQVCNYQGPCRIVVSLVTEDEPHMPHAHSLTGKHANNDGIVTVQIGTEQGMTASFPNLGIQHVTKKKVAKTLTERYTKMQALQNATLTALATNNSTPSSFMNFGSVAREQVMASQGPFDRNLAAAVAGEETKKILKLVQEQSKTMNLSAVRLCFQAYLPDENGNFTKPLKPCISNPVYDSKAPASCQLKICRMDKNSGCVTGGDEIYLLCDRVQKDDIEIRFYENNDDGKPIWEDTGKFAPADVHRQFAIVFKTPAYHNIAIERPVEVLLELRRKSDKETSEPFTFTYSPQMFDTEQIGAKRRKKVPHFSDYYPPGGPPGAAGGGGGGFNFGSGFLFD

Assay [3] has as its target T3, GST-Dm-Relish (Drosophila melanogaster, UniProt Q94527 99-473).
T3 sequence: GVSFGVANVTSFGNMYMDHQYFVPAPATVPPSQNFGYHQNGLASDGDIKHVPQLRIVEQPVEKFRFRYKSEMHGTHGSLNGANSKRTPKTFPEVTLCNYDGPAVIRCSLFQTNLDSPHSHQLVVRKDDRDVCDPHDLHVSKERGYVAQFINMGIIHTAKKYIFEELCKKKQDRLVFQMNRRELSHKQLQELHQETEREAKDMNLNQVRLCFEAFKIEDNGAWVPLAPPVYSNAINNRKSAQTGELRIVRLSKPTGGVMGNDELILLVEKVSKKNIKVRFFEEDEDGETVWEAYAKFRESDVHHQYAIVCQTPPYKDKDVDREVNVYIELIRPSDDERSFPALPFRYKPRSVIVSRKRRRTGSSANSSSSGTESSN

The target of assay [4] is T4, GST-Nv-NF-kB (Ser allele) (Nematostella vectensis, UniProt A7UNT2 2-411).
T4 sequence: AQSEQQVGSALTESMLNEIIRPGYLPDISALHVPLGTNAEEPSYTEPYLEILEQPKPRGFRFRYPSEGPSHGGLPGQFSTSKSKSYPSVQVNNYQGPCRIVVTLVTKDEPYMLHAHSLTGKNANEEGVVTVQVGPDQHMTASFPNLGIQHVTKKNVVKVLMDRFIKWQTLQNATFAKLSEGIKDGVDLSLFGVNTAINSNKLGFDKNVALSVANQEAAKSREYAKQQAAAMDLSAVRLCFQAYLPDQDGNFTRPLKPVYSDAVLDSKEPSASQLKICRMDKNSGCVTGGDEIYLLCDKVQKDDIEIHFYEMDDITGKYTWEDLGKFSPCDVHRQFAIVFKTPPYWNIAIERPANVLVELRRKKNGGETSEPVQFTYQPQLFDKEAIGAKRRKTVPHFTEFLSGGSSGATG

Assay [5] addresses T5, GST-Nv-NF-kB (Cys allele) (Nematostella vectensis, UniProt E5G601 2-411).
T5 sequence: T4 sequence with R21Q, S66C, N207S, Q215E, A217V, K225E, E268A, E399D

The sequence “CCGATTAACATCACGGTGTGGGTTGATGTTAATCGGGTCTTGATTCGCTTGACGCTGCTG” showed a binding signal in assay [1] of 1.37 z-score.
Take “CCGATTAACATCAATTAGGTGGGTGATGTTAATCGGGTCTTGATTCGCTTGACGCTGCTG”: the binding signal in assay [2] turned out to be 1.19 z-score; in assay [1], 1.13 z-score.
As to “CCGATTAACATCATGGGGTGTGCTGATGTTAATCGGGTCTTGATTCGCTTGACGCTGCTG”, the binding signal in assay [2] stood at 1.12 z-score; in assay [1], 1.28 z-score.
Consider “CCGATTAACATCACCCCCCCCCCTGATGTTAATCGGGTCTTGATTCGCTTGACGCTGCTG”, for which the values for the binding signal in assay [2], in assay [1] and in assay [3] were 5.35 z-score, 7.37 z-score and 4.97 z-score, respectively.
“CCGATTAACATCACCCGCGCTCATGATGTTAATCGGGTCTTGATTCGCTTGACGCTGCTG”: the binding signal amounted to 1.32 z-score in assay [2] and 1.06 z-score in assay [3].
As for “CCGATTAACATCACCCCATCTCGTGATGTTAATCGGGTCTTGATTCGCTTGACGCTGCTG”, the binding signal in assay [2] came to 1.2 z-score; in assay [1] it was 2.11 z-score; in assay [3], 1.42 z-score.
The sequence “CCGATTAACATCAGATAGGTACTTGATGTTAATCGGGTCTTGATTCGCTTGACGCTGCTG” showed a binding signal in assay [4] of 2.46 z-score.
In assay [5], “CCGATTAACATCAAGAACCTTCTTGATGTTAATCGGGTCTTGATTCGCTTGACGCTGCTG” yielded a binding signal of 1.02 z-score.
“CCGATTAACATCAGGGCAAAAAATGATGTTAATCGGGTCTTGATTCGCTTGACGCTGCTG”: in assay [1], the binding signal is 1.84 z-score.
On to “CCGATTAACATCACTGGGAGGGCTGATGTTAATCGGGTCTTGATTCGCTTGACGCTGCTG”, for which the results for the binding signal in assay [2] and in assay [1] were 1.08 z-score and 1.47 z-score, respectively.
For “CCGATTAACATCATACCTCCCGTTGATGTTAATCGGGTCTTGATTCGCTTGACGCTGCTG”, the binding signal in assay [1] was found to be 1.01 z-score.
Turning to “CCGATTAACATCACCAAGTATAGTGATGTTAATCGGGTCTTGATTCGCTTGACGCTGCTG”, the binding signal in assay [1] was determined as 1.42 z-score.
In assay [4], “CCGATTAACATCAGGTAATATATTGATGTTAATCGGGTCTTGATTCGCTTGACGCTGCTG” gave a binding signal of 2.14 z-score.
As to “CCGATTAACATCACTACCCCGGATGATGTTAATCGGGTCTTGATTCGCTTGACGCTGCTG”, the binding signal in assay [2] stood at 1.88 z-score; in assay [1], 3.19 z-score.
Turning to “CCGATTAACATCAATCAGCGGGGTGATGTTAATCGGGTCTTGATTCGCTTGACGCTGCTG”, the binding signal in assay [2] was 1.21 z-score; in assay [1], 2.43 z-score.
For the sequence “CCGATTAACATCAAGGGGGGGGGTGATGTTAATCGGGTCTTGATTCGCTTGACGCTGCTG”, the binding signal came out at 5.14 z-score in assay [2], 7.25 z-score in assay [1] and 5.34 z-score in assay [3].
For the sequence “CCGATTAACATCAGCATTCCCAATGATGTTAATCGGGTCTTGATTCGCTTGACGCTGCTG”, the binding signal in assay [5] turned out to be 1.29 z-score; in assay [1], 1.08 z-score.
The sequence “CCGATTAACATCACGTGGGGCGTTGATGTTAATCGGGTCTTGATTCGCTTGACGCTGCTG” came in with a binding signal in assay [5] of 1.36 z-score.
With “CCGATTAACATCAAGGGTGGAAATGATGTTAATCGGGTCTTGATTCGCTTGACGCTGCTG”, in assay [1], the binding signal is 1.66 z-score.
Turning to “CCGATTAACATCAAGGGGGGGGATGATGTTAATCGGGTCTTGATTCGCTTGACGCTGCTG”, the binding signal in assay [2] came out at 7.71 z-score; in assay [1] it was 7.64 z-score; in assay [3], 5.31 z-score.
As for “CCGATTAACATCACACTGTTCAGTGATGTTAATCGGGTCTTGATTCGCTTGACGCTGCTG”, the binding signal in assay [4] amounted to 1.06 z-score.
For the sequence “CCGATTAACATCAATAGTACCGATGATGTTAATCGGGTCTTGATTCGCTTGACGCTGCTG”, the binding signal in assay [2] came to 1.43 z-score; in assay [5], 1.03 z-score; in assay [4] it was 3 z-score.
As for “CCGATTAACATCAAATAATTTCCTGATGTTAATCGGGTCTTGATTCGCTTGACGCTGCTG”, the binding signal in assay [3] was found to be 1.21 z-score.
In assay [3], “CCGATTAACATCAGGAAAATCACTGATGTTAATCGGGTCTTGATTCGCTTGACGCTGCTG” displayed a binding signal of 3.47 z-score.
Still for that read-out and setting: the figure for “CCGATTAACATCACAATACACGCTGATGTTAATCGGGTCTTGATTCGCTTGACGCTGCTG” is 1.05 z-score.
“CCGATTAACATCACGTGATTTCCTGATGTTAATCGGGTCTTGATTCGCTTGACGCTGCTG” came in with a binding signal in assay [3] of 4.11 z-score.
In the case of “CCGATTAACATCAAGTGATTTCCTGATGTTAATCGGGTCTTGATTCGCTTGACGCTGCTG”, the binding signal in assay [3] came out at 4.18 z-score.
In the case of “CCGATTAACATCAGGAAAAATACTGATGTTAATCGGGTCTTGATTCGCTTGACGCTGCTG”, the binding signal in assay [3] came out at 1.36 z-score.
The same measure, in the same setting: the result for “CCGATTAACATCAATAAATGTACTGATGTTAATCGGGTCTTGATTCGCTTGACGCTGCTG” reads 1.14 z-score.
As to “CCGATTAACATCAAGTGAATTCCTGATGTTAATCGGGTCTTGATTCGCTTGACGCTGCTG”, the binding signal in assay [3] worked out at 3.49 z-score.
Sequence “CCGATTAACATCAGGAAAATACATGATGTTAATCGGGTCTTGATTCGCTTGACGCTGCTG” registered a binding signal in assay [3] of 4.66 z-score.
As for “CCGATTAACATCAGGAATATACATGATGTTAATCGGGTCTTGATTCGCTTGACGCTGCTG”, the binding signal in assay [3] was determined as 2.59 z-score.
Consider “CCGATTAACATCACGTTCTTTCCTGATGTTAATCGGGTCTTGATTCGCTTGACGCTGCTG”, for which the binding signal in assay [3] is 2.3 z-score.
“CCGATTAACATCAGAATTTCCTATGATGTTAATCGGGTCTTGATTCGCTTGACGCTGCTG” came in with a binding signal in assay [3] of 1.23 z-score.
In turn, “CCGATTAACATCACCTCTCGCGCTGATGTTAATCGGGTCTTGATTCGCTTGACGCTGCTG” came in with a binding signal in assay [3] of 1.25 z-score.
The sequence “CCGATTAACATCAAGTACATTCCTGATGTTAATCGGGTCTTGATTCGCTTGACGCTGCTG” registered a binding signal in assay [3] of 2.21 z-score.
Take “CCGATTAACATCACGTAAACTCCTGATGTTAATCGGGTCTTGATTCGCTTGACGCTGCTG”: the binding signal in assay [3] was 1.72 z-score.
Still for that read-out and setting: the figure for “CCGATTAACATCAAAGGAAATTCTGATGTTAATCGGGTCTTGATTCGCTTGACGCTGCTG” is 1.56 z-score; for “CCGATTAACATCACCGCAGCATGTGATGTTAATCGGGTCTTGATTCGCTTGACGCTGCTG” it is 1.18 z-score.
